Compounds with a hit are over-represented: about 10% of the library has one in this group of screens.
NS1 inh: blocks influenza NS1 protein function; hit rate 0.4% among 270,000; Potency, µM (doses to about 46.1 µM), inactives show at the top dose activity, positive = more growth; calls by dose curve; note: actives are rising curves; nearly all actives have a fitted effect of over 50% in size
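A cell-based growth assay was used: compounds that relieve NS1-induced slow growth of budding yeast raise OD600. Assay medium was yeast nitrogen base with ammonium sulphate and -URA supplement, pH 6.0, with 2% galactose.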
Pf growth 48h: inhibits P. falciparum growth in the first generation, 48 h; hit rate 5.9% among 310,000; Potency, µM (doses to about 28.7 µM), without a hit: at the highest dose activity change, negative = inhibition, hits mostly inhibitors; P. falciparum luciferase growth in erythrocytes, 48 h; AID 504832; note: % is set by controls: 0 for no effect and ±100 for the full control effect
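Read-out is firefly luciferase luminescence from an integrated reporter in P. falciparum, so falling signal marks reduced parasite growth. Infected erythrocytes were at 2% hematocrit and 0.1% parasitemia (final) in Albumax-supplemented RPMI 1640.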
SARS PLpro yeast: inhibitors of SARS-CoV papain-like protease in yeast | S. cerevisiae expressing SARS-CoV PLpro, growth rescue | Potency, µM (highest dose often 32.9 µM), for the others: top-dose activity, positive = growth rescue, hits mostly activators | hit rate 0.19% among 330,000 | AID 485353; calls by dose curve; note: 0% is about no effect; nearly all actives have a fitted effect of over 55% in size
Pf growth 96h: P. falciparum growth inhibition at 96 hours. P. falciparum luciferase reporter growth, 96 h. Potency, µM (top dose mostly 28.7 µM), inactives show at the highest dose activity change, negative = inhibition, actives largely listed as inhibitors. hit rate 6.9% among 320,000. AID 504834; note: % is set by controls: 0 for no effect and ±100 for the full control effect
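Erythrocytes infected with luciferase-expressing P. falciparum were dispensed at 2% hematocrit and 0.05% parasitemia (final), then incubated with compounds 96 hours at 37 C in 5% CO2. Luminescence after detection reagent addition reported growth.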
* = called active by the depositor; ? = inconclusive; . = no result given; [ ] = dose if it differs, or a comment. Unless noted, calls come from the whole dose curve; as a rule, active = well fitted inhibition curve with a large enough effect; inconclusive = small, poorly fitted or top-dose-only effect, or another doubt; inactive = no such curve, though single readings can be large or run the other way. Potency is the fitted concentration of half-maximal effect.

SMILES | NS1 inh | Pf growth 48h | SARS PLpro yeast | Pf growth 96h
CCOC(=O)c1c(NC(=S)NNS(=O)(=O)c2ccc(Br)cc2)sc2c1CCCCC2 | -24% | ? | 10% | ?
COc1ccc(C2=CC(=O)C[C@H](c3ccc(OC)cc3)C2)cc1 | . | 10% | -15% | 47%
Cc1ccc(CSc2nc3ccccc3c(=O)n2C)cc1 | -3% | -20% | 0% | -13%
Clc1ccc(-c2csc(Nc3ccccc3)[n+]2Cc2ccco2)c(Cl)c1 | -3% | 12µM* | -14% | ?
CCC(=O)N1CCN(c2ccc(Cl)cc2NC(=O)c2ccc([N+](=O)[O-])o2)CC1 | 14% | ? | -2% | 10µM*
CCOC(=O)C1CCN(C(=O)c2cc(S(=O)(=O)N3CCCCCC3)ccc2OC)CC1 | . | ? | 1% | 4.1µM*
Cc1nc(OCC(=O)c2ccc(Cl)cc2)c(C#N)c2c1COC(C)(C)C2 | 4% | . | 2% | 12µM*
O=C(N/N=C/c1cccc([N+](=O)[O-])c1)C1COc2ccccc2O1 (configuration not stated) | . | 6% | -6% | 34%
CCCCN(C(=O)CSc1nnnn1C)C1CCS(=O)(=O)C1 (configuration not stated) | . | 5% | 12% | 20%
CCc1ccccc1NC(=S)NCC1CCN(c2ccc(OC)cc2)C1 (configuration not stated) | -31% | 12µM* | 0% | ?
CCCCN(C)C(=O)C1CCN(c2ccc(S(=O)(=O)N3CCOCC3)cc2[N+](=O)[O-])CC1 | . | ? | -4% | 9.3µM*
CCN1CCN(CCCNC(=O)c2csc3c2CCCCC3)CC1 | ? | 2% | . | 15µM*
O=c1c2c3nc4ccccc4nc3n(-c3ccc4c(c3)OCCO4)c2ncn1C1CCCC1 | -14% | 8.3µM* | -1% | .
C/C(=N\Nc1cc(N2CCOCC2)nc(C)n1)c1ccc(F)cc1 | -16% | -17% | 3% | ?
COc1ccc(NC(=O)CS(=O)c2cccc(C(F)(F)F)c2)cc1 (configuration not stated) | -1% | -9% | . | 0%
O=C(Cc1nc2ccccc2[nH]1)c1ccc(Cl)cc1 | -18% | 2.3µM* | -2% | ?
Cc1ccccc1NC(=O)C1CCN(c2cc(-c3ccccc3)nc3ncnn23)CC1 | -2% | 7.4µM* | 27% | -19%
Cc1cccc(C(=O)NCC(=O)NCC2COc3ccccc3O2)c1 (configuration not stated) | . | ? | -1% | 16%
Cc1ccc([C@@H]2CC=C(C(=O)O)[C@H](c3ccccc3F)N2S(=O)(=O)c2ccc(C)cc2)cc1 | . | 31% | 2% | ?
CCC(c1nnnn1Cc1cccs1)N1CCN(C2CCCC2)CC1 (configuration not stated) | 3% | 7% | 3% | ?
CC(=O)Cc1cc(O)c2ccccc2c1OC(=O)c1ccccc1 | -5% | 13µM* | -1% | 10%
CCS(=O)(=O)N1CCC(C(=O)NCc2cccs2)CC1 | -5% | 0% | 1% | 7.4µM*
O=C(NCCO)c1cc2c([nH]c3ccccc32)c(-c2ccccc2)n1 | 8% | 5% | -1% | -10%
COc1ccc2c(c1OC)C(=O)N1c3ccccc3C(=O)N(c3ccc(F)cc3)C21 (configuration not stated) | -1% | ? | -1% | ?
CCN(CC)CCn1c(=N)n(CC(=O)c2ccc(Br)s2)c2ccccc21 | 9% | 1.9µM* | -1% | 1.9µM*
SMILES | NS1 inh | Pf growth 48h | SARS PLpro yeast | Pf growth 96h
CCOc1ccc(S(=O)(=O)n2cc(F)c(=O)[nH]c2=O)cc1 | -7% | ? | -4% | 13µM*
COc1ccccc1N(CC(=O)N1CCN(c2ccccc2)CC1)S(=O)(=O)c1ccc(C)cc1 | ? | ? | -2% | ?
Cc1nc(NC(=O)c2ccccc2)sc1-c1csc(N)n1 | -9% | 1.9µM* | -20% | -2%
CCN(CC)c1ccc(C(=O)N/N=C(\C)c2ccc(OC)c(OC)c2)cc1 | 0% | -11% | 0% | ?
COc1ccc(N2CCN(CC(=O)Nc3ccccc3C(=O)NCc3ccccc3)CC2)cc1 | . | 13µM* | 1% | ?
COc1ccc(S(=O)(=O)N2CCOCC2)cc1NC(=O)CSc1ccc(F)cc1 | . | -8% | 1% | ?
CSCCC(NS(=O)(=O)c1ccc2c(c1)OCCO2)C(=O)N(C)Cc1ccccc1F (configuration not stated) | . | 12µM* | -6% | ?
Cc1ccc(N(CC(=O)Nc2cc(Cl)ccc2Oc2ccccc2)S(C)(=O)=O)c(C)c1 | 7% | . | 1% | 12µM*
COc1ccc(NC(C)=O)cc1S(=O)(=O)N1CCN(Cc2cccs2)CC1 | . | -21% | 3% | ?
COc1cccc(/C=N/NC(=S)Nc2cccc(S(=O)(=O)N(C)C)c2)c1 | 10% | ? | -1% | 3%
COc1ccc(CNC(=O)c2noc(C(C)C)c2[N+](=O)[O-])cc1 | 11% | -9% | 1% | 1.9µM*
Cc1ccc(C)c(N2CCN(C(=O)C3CCCN(S(=O)(=O)c4c(C)noc4C)C3)CC2)c1 (configuration not stated) | -40% | 12µM* | -14% | -24%
CC(C)c1ccc(/C=N/NC(=O)c2ccc(-n3cnnn3)cc2)cc1 | . | -12% | -1% | 4%
COc1ccc2c(c1)CCc1sc(NC(=O)c3ccc(C)cc3)nc1-2 | 9% | ? | 0% | 6.6µM*
CCOC(=O)Cc1csc(N/N=C/c2ccccc2)n1 | -4% | 180% | 16% | 5%
Cc1ccc(N2C(=O)NC(=O)C(CCc3ccccn3)(Cc3cccc(Cl)c3Cl)C2=O)cc1 (configuration not stated) | -10% | -15% | 14% | 2.3µM*
O=C(COc1ccc([N+](=O)[O-])cc1)Nc1cc(S(=O)(=O)N2CCCCC2)ccc1N1CCCCC1 | . | ? | 0% | ?
CCOc1cc(/C=N/Nc2nc(=O)[nH]nc2C)ccc1O | . | 2.3µM* | 0% | 17%
CSc1cc(-c2ccc(Cl)cc2)c(C(=O)NC(C)C)s1 | -3% | -4% | 0% | -4%
COc1cc(Cn2ccnc2)c(OC)cc1Cn1ccnc1 | 2% | 9.3µM* | -2% | ?
COc1ccc(S(=O)(=O)N2CCOCC2)cc1NC(=O)Cc1sc(C)nc1-c1ccc(F)cc1 | . | ? | 1% | ?
Cc1ccc(C2(C)NC(=O)N(CC(=O)NC(=O)NC(C)(C)C)C2=O)cc1 (configuration not stated) | -14% | 2% | -2% | -15%
COc1ccc(NC(=O)COc2cccc(-n3cnnn3)c2)cc1 | 2% | 29% | 0% | 10µM*
Cc1ccc(-c2nnc3c4ccccc4c(C)nn23)cc1S(=O)(=O)N1CCN(CCO)CC1 | -15% | 0.41µM* | 2% | ?
Cc1ccc(N(CC(=O)NCc2ccncc2)S(C)(=O)=O)cc1Cl | -2% | 21% | 21% | .
OC(c1cc(-c2ccc(C(F)(F)F)cc2)nc(C(F)(F)F)c1)C1CCCCN1 (configuration not stated) | 9% | 0.1µM* | 1% | 0.0083µM*
O=C(Nc1ccnn1C1CCN(C(=O)Cc2cccc(Cl)c2)CC1)C1CC1 | -4% | -7% | 7% | 13µM*

High-throughput results as filed in PubChem BioAssay.
